Laboratory results from PubChem BioAssay AID1224855 (National Center for Advancing Translational Sciences (NCATS), 2016).
Records with an inconclusive call do not appear. Entries that show only a call come without a potency. Calls of active or inactive are those of the source. Calls follow the shape of the dose curve; as a rule, active = well fitted inhibition curve with a large enough effect; inconclusive = small, poorly fitted or top-dose-only effect; inactive = no such curve, though single readings can be large or run the other way.

Assay: Confirmation assay for measurement of the activity of small molecule inhibitors on Zika virus induced Caspase-3 activity in human iPSC derived neural progenitor cells (hNPCs)
Conditions: hNPC ZIKV-induced caspase-3/7, Caspase-Glo luminescence, 6 h; series mostly up to 46.1 µM
Text: National Center for Advancing Translational Sciences [NCATS] Johns Hopkins University School of Medicine Florida State University Assay Overview: Increase in the Caspase-3 activity indicates an activation of apoptosis cell death pathway caused by Zika virus infection in certain types of neuronal cells including human neural progenitor cells (hNPCs), astrocytes, and astrocytoma cell line (SNB-19). This cell-based caspase-3 activity assay measures the increased caspase-3 activity in the human iPSC derived neural progenitor cells (hNPCs) after a 6-hour Zika virus infection with a luminescence readout. A decrease in the luminescence signal in this assay by small molecule treatment indicates an inhibitory effect of that small molecule on the Zika virus induced caspase-3 activity that may correlate with its effect on reduction of Zika virus caused cell death.
Assay Protocol Summary: The medium for hNPCs consists of DMEM/F12, N2 supplement (ThermoFisher, Cat.# 17502048), NEAA (ThermoFisher, Cat. # 11140050), 2 ug/ml heparin, 2 uM cyclopamine, and B27 (ThermoFisher, Cat. # 17504044). A Caspase-Glo 3/7 assay kit (catalog number G8092; Promega, Madison, WI) was used to detect caspase-3 activity induced by Zika virus infection in human cells. The reagent mixture was reconstituted as described in the protocol from the manufacturer. Polystyrene tissue culture treated and PDL coated white plates were obtained from Greiner Bio-One (Monroe, NC). Cells were seeded in 384- or 1536-well assay plates and cultured at 37 C with 5% CO2 for 16 to 20 hours. The typical cell seeding density in the 1536-well plate assay is 350 cells/well in 3 ul medium for hNPCs in tissue culture treated plates. Compounds were added to cells and incubated for one hour before addition of ZIKV solution to cells (2 FFU/cell). After incubation at 37 C with 5% CO2 for 6 hours, the reagent mixture of Caspase-Glo 3/7 assay kit was added to each well, followed by incubation at room temperature for 30 minutes. The luminescence intensity of the assay plates was measured using a ViewLux plate reader (PerkinElmer). Data were normalized by using the cell-containing wells without ZIKV as a negative control (0% induction of caspase 3/7 activity) and wells containing ZIKV infected cells (Caspase-3 activity induced) as a positive control (100% induction of caspase 3 activity). The percentage inhibitions of the increased Caspase-3 activity by small molecule inhibitors were then calculated.

Row | SMILES | Potency
1 | COc1cccc2c1C(=O)c1c(O)c3c(c(O)c1C2=O)C[C@@](O)(C(=O)CO)CC3OC1CC(N2CCOC(OC)C2)C(O)C(C)O1 (some centres undefined) | inactive
2 | COP(=S)(OC)SCN1C(=O)c2ccccc2C1=O | inactive
3 | CC(C)N[C@@H]1CCn2c(=O)[nH]c3cccc(c32)[C@@H]1O | inactive
4 | CC(O)CN1CCN(CC(=O)[O-])CCN(CC(=O)[O-])CCN(CC(=O)[O-])CC1.[Gd+3] (centres undefined) | inactive
5 | O=S(=O)(CC1CS1)c1ccc(Oc2ccccc2)cc1 (centres undefined) | inactive
6 | CC(C)[C@H]1C(=O)N[C@H](CO)Cc2c[nH]c3cccc(c23)N1C | inactive
7 | CC[n+]1c(-c2ccccc2)c2cc(N)ccc2c2ccc(N)cc21 | inactive
8 | COC1(CS(=O)c2ccccc2)CCN(CCc2c[nH]c3ccc(F)cc23)CC1 (centres undefined) | inactive
9 | Oc1ccc([C@H]2CNCc3c2ccc(O)c3O)cc1O | inactive
10 | CC(C)[N+](C)(CCC(C(N)=O)(c1ccccc1)c1ccccc1)C(C)C | inactive
11 | O=C1CCC[C@@H]2[C@H]3CCCN4CCC[C@@H](CN12)[C@@H]34 | inactive
12 | O=C(Nc1ccc(Br)cc1)c1cc(Br)cc(Br)c1O | 13.8 µM (active)
13 | O=C1C=CC[C@@H]2[C@H]3CCCN4CCC[C@@H](CN12)[C@@H]34 | inactive
14 | O=c1c2ccccc2[se]n1-c1ccccc1 | 7.74 µM (active)
